PubChem BioAssay
The source made the active and inactive calls.

Key:
[1] = small molecules captured by biotinylated probe aFSTL3 – biochemical, small-molecule microarray, fluorescence 635/667, stem cell growth factor project, primary screen (AID 1064); conditions: higher = more signal;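 note: measures binding of the biotinylated anti-FSTL3 antibody to printed compounds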
[2] = binders from COS7 lysate, DM2A8 probe, primary screen, torsin A project, cell lysate, small-molecule microarray, fluorescence 635/667 (AID 1065); conditions: higher = more signal, COS7 lysate expressing mutant human TOR1A
[3] = small molecules captured by biotinylated probe aFGF2 – biochemical, small-molecule microarray, fluorescence 635/667, stem cell growth factor project, primary screen (AID 1067); conditions: higher = more signal;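 note: measures binding of biotinylated aFGF2 protein to printed compounds on slides; z-score merges feature fluorescence and signal-to-noise across triplicate slides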
[4] = small molecules captured by biotinylated probe aFGF10 – biochemical, small-molecule microarray, fluorescence 635/667, stem cell growth factor project, primary screen (AID 1071); conditions: higher = more signal;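 note: score merges 667 nm spot intensity and signal to noise from triplicate slides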
[5] = molecular target: Neurogenic locus notch homolog protein 2 (Homo sapiens) (UniProt Q04721); experiment: small molecules binding Notch2 protein – biochemical, small-molecule microarray, 635 nm fluorescence, stem cell growth factors, primary screen (AID 1073); conditions: higher = more signal
[6] = molecular target: Pro-neuregulin-1, membrane-bound isoform (Homo sapiens) (UniProt Q02297); experiment: small molecules binding neuregulin-1 protein – biochemical, small-molecule microarray, fluorescence 635/667, psychiatric disease protein project, primary screen (AID 1075); conditions: NRG1 binding, 635 nm fluorescence, higher = more signal;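 note: score combines 667 nm spot fluorescence with signal to noise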
[7] = test system: Neuregulin-1 EGF-like domain; experiment: small molecules binding NRG1 EGF domain – biochemical, small-molecule microarray, 635 nm fluorescence, primary screen (AID 1081); conditions: higher = more signal;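 note: binding of the protein to compounds printed on small-molecule microarray slides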
[8] = FRG1 expression reporter modulators in myotubes – cell-based, C2C12 myotubes, firefly/Renilla luciferase, luminescence, FRG1 inhibition for FSHD, primary screen (AID 1084); conditions: FRG1 promoter luciferase, higher = more signal, called active from +8 up or from −8 down
[9] = small molecules captured by biotinylated probe aFST – biochemical, small-molecule microarray, fluorescence 635/667, stem cell growth factor project, primary screen (AID 1086); conditions: higher = more signal;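 note: score merges 667 nm fluorescence with signal-to-noise of each printed compound spot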
[10] = binders of probe aHhip on microarray, primary screen, stem cell growth factor project, biochemical, small-molecule microarray, fluorescence 635/667 (AID 1087); conditions: higher = more signal;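 note: score merges spot fluorescence at 667nm with spot signal to noise ratio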
[11] = test system: PRMT1 (protein arginine N-methyltransferase 1); experiment: small molecules binding arginine methyltransferase PRMT1 – biochemical, small-molecule microarray, 635 nm fluorescence, primary screen (AID 1088); conditions: higher = more signal;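 note: binding of Prmt1 protein to compounds spotted on small-molecule microarray slides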
[12] = growth effects on S. cerevisiae YJM789 – YJM789 clinical isolate, OD600, 24 h, basal, primary screen (AID 1089); conditions: higher = more signal, called active from +8 up or from −8 down;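 note: growth of clinical yeast isolate S. cerevisiae YJM 789 seeded 1000 cells per well; test concentration not given here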
[13] = S. pombe growth modifiers, basal conditions – strain 972, OD600, 24 h, no modulator, primary screen (AID 1090);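 note: basal condition with compound alone and no growth modifier present; test concentration not given here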; conditions: S. pombe 972 growth, higher = more signal, called active from +8 up or from −8 down
[14] = budding yeast growth modifiers under rapamycin – strain BY4716, OD600, 96 h, primary screen (AID 1091); note: test concentration not given here; conditions: S. cerevisiae BY4716 + rapamycin, higher = more signal, called active from +8 up or from −8 down
[15] = molecular target: Torsin-1A-interacting protein 2 (Homo sapiens) (UniProt Q8NFQ8); experiment: small molecules binding lysate-expressed LULL1 – cell lysate, human LULL1 lysate, 635/667 nm fluorescence, primary screen (AID 1092); conditions: small-molecule microarray, hLULL1 lysate binding, 635 nm fluorescence; higher = more signal;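 note: probe is lysate of COS7 cells overexpressing human LULL1; score merges per-feature 667 nm fluorescence with signal-to-noise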
[16] = optical density change of DRC41 E. coli – strain DRC41, OD650, 24 h, E. coli filamentation project, primary screen (AID 1093);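 note: MC1000 strain lacking acrAB efflux and sulA so SOS filamentation is blocked; test concentration not given here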; conditions: E. coli DRC41 growth, higher = more signal, called active from +8 up or from −8 down
[17] = probe aLefty2 binding to arrayed compounds – biochemical, biotinylated probe, 635/667 nm fluorescence, primary screen (AID 1094); conditions: small-molecule microarray, higher = more signal;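 note: score merges spot fluorescence near 667 nm with spot signal-to-noise ratio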
[18] = test system: Noggin (protein binding on small-molecule microarray); experiment: small molecules binding Noggin protein – biochemical, 635/667 nm fluorescence, primary screen (AID 1095); conditions: 635 nm fluorescence, higher = more signal;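 note: score merges 667 nm feature fluorescence with signal to noise over triplicate slides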
[19] = molecular target: Neurogenic locus notch homolog protein 3 (Homo sapiens) (UniProt Q9UM47); experiment: small molecules binding NOTCH3 protein – biochemical, 635/667 nm fluorescence, primary screen (AID 1096); conditions: small-molecule microarray, 635 nm fluorescence, higher = more signal
[20] = probe aEGFR binding to arrayed compounds – biochemical, biotinylated probe, 635/667 nm fluorescence, primary screen (AID 1097); conditions: small-molecule microarray, higher = more signal;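 note: probe is a biotinylated anti-EGFR antibody binding compounds printed on slides; score combines fluorescence near 667 nm and signal to noise of each spot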

Sequence of Neurogenic locus notch homolog protein 2 (Homo sapiens) (Q04721 whole entry, looked up, canonical isoform): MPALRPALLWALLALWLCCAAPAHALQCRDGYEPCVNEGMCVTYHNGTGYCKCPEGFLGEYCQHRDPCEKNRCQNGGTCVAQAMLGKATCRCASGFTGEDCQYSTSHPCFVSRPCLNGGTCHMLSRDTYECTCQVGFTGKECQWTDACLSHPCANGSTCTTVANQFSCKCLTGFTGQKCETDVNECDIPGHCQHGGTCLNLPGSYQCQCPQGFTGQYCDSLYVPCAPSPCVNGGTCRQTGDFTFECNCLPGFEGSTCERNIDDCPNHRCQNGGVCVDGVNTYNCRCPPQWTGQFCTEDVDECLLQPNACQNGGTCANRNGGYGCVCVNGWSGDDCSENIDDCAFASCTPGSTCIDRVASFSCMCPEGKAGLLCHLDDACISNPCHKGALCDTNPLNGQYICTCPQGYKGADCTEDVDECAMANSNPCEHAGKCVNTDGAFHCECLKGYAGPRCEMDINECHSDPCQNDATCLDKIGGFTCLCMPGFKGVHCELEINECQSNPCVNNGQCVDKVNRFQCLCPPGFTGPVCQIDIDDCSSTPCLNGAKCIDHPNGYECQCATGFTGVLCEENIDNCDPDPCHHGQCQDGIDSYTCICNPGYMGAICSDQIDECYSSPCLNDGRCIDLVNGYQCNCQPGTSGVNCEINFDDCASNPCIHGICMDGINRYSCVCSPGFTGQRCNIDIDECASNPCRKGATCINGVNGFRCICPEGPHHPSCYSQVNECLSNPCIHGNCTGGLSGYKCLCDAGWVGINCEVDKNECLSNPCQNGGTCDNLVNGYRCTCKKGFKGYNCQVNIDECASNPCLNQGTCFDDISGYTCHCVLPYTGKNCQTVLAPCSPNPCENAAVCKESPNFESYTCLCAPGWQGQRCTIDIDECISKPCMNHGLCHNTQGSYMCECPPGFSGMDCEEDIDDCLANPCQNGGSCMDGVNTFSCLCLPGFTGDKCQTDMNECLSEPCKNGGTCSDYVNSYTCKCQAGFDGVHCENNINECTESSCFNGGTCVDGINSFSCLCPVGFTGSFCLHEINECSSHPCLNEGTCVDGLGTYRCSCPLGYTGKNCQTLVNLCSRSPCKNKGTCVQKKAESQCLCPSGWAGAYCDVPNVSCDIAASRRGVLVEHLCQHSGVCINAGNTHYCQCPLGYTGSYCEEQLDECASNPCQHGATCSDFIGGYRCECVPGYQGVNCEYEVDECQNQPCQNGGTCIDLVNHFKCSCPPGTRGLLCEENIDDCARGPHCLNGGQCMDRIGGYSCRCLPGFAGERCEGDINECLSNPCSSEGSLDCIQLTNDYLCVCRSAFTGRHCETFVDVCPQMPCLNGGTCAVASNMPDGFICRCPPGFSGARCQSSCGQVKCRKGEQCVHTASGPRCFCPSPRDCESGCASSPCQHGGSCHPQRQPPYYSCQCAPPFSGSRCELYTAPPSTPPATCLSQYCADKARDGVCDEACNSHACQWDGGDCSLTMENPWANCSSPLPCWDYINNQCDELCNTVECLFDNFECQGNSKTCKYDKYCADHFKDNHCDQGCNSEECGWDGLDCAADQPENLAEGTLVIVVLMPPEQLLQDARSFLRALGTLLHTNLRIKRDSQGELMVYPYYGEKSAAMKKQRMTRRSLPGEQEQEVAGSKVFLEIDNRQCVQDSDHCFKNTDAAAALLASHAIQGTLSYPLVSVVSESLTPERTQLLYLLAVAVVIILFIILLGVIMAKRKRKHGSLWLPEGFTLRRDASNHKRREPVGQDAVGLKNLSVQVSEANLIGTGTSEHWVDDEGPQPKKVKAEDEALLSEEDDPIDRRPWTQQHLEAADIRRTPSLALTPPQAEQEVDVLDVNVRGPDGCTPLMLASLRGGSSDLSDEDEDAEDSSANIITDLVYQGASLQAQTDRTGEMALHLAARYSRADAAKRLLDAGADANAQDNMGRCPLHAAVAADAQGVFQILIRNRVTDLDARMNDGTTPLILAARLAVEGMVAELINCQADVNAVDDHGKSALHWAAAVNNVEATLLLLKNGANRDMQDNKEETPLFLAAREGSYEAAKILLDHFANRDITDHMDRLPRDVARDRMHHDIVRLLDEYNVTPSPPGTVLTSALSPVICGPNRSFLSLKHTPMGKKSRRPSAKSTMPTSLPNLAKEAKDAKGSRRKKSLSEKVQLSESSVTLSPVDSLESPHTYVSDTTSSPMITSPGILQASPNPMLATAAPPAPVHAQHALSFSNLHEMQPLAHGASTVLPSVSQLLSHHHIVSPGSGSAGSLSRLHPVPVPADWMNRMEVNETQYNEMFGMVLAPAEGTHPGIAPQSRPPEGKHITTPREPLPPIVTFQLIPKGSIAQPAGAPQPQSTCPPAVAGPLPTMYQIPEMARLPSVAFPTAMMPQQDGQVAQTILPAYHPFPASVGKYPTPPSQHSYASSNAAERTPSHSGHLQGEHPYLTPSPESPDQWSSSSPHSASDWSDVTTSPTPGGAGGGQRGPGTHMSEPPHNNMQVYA
Sequence of Torsin-1A-interacting protein 2 (Homo sapiens) (Q8NFQ8 whole entry, looked up): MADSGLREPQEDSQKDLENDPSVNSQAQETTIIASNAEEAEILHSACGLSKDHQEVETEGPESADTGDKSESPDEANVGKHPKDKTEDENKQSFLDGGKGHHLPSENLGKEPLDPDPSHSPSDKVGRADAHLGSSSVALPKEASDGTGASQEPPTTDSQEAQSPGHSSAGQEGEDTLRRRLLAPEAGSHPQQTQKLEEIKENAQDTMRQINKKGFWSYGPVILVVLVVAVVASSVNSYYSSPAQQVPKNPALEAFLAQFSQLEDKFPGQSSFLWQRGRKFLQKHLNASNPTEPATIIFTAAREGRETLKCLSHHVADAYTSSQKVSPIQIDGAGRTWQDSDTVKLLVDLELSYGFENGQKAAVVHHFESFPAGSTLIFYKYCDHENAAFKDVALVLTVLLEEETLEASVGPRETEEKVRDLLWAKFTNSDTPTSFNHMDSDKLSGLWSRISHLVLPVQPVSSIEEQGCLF
Sequence of Pro-neuregulin-1, membrane-bound isoform (Homo sapiens) (Q02297 whole entry, looked up, the tested form may be a part, canonical isoform): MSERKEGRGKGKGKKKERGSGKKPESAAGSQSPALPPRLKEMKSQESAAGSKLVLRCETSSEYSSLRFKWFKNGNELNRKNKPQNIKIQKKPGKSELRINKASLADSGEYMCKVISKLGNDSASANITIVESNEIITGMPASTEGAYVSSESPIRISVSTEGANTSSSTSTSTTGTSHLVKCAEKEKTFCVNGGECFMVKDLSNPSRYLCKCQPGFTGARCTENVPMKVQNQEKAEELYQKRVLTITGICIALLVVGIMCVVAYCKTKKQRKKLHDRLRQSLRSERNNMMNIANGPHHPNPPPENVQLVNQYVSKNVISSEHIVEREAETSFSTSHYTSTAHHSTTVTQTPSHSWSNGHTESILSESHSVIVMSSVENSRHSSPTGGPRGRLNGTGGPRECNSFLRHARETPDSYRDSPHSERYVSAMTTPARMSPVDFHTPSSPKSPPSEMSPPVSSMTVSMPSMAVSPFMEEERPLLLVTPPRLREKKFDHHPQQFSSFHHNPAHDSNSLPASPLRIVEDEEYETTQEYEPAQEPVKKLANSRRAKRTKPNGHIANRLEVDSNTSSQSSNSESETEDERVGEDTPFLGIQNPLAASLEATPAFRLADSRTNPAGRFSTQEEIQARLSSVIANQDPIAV

Structure (SMILES)	composite z-score [1]	composite z-score [2]	composite z-score [3]	composite z-score [4]	composite z-score [5]	composite z-score [6]	composite z-score [7]	z-score [8]	composite z-score [9]	composite z-score [10]	composite z-score [11]	z-score [12]	z-score [13]	z-score [14]	composite z-score [15]	z-score [16]	composite z-score [17]	composite z-score [18]	composite z-score [19]	composite z-score [20]
CCCNC(=O)[C@@]1(c2ccc([N+](=O)[O-])cc2)CC(=O)N(C(C)C)[C@@H]1c1ccc(CO)cc1	0.829	-0.22	-0.111	-0.904	-1.73	0.0532	0.843	-0.558 (inactive)	-1.14	-0.0618	-0.854	-0.836 (inactive)	-1 (inactive)	-0.594 (inactive)	1.41	0.353 (inactive)	-0.268	-1.27	-0.124	-0.278
C=C1C(=O)C=C2CN(C(=O)c3ccccc3)[C@@](Cc3ccc(OC)cc3)(C(=O)OC)[C@@H]12	0.53	0.442	0.369	1.01	1.72	2.09	1.29	2.08 (inactive)	0.924	0.212	1.54	0.573 (inactive)	1.85 (inactive)	10.3 (active)	3.85	-0.656 (inactive)	0.68	0.232	1.01	0.146
C=CCC(OC(C)=O)[C@@H]1[C@@H](N(Cc2ccc(-c3cccc(C(F)(F)F)c3)o2)C(=O)c2ccc(-c3ccccc3)cc2)c2cc(OCCCO)ccc2N1C(=O)c1ccc2ccccc2c1 (stereo not given in full)	-0.071	-0.651	-0.105	-0.117	0.311	-0.0973	-0.373	-0.274 (inactive)	0.543	-0.0618	-1.39	0.729 (inactive)	1.16 (inactive)	0.136 (inactive)	0.254	-0.28 (inactive)	-0.0485	0.28	0.461	-0.0828
COc1ccc(C(=O)Nc2cccc(CN3C(=O)[C@]4(O[C@H](CC(=O)N5Cc6ccccc6C[C@H]5CO)[C@@H]([Si](C)(C)c5ccc(OC)cc5)[C@@H]4C)c4ccccc43)c2)cc1	-0.24	0.822	-0.159	0.426	0.424	0.466	0.762	-1.66 (inactive)	0.208	-0.211	1.55	0.143 (inactive)	1.46 (inactive)	1.79 (inactive)	0.906	2.31 (inactive)	-0.186	1.73	1.1	-0.027
